Measured potencies and affinities stand elsewhere. Active and inactive are the calls of the source.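 How the source made its calls: active means viability signal drop whose fitted half-maximal concentration is at most twice the top valid dose; inconclusive means flat partial drop or unreliable curve fit; inactive means the rest.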

The assay is described as follows: lung carcinoma cell viability loss – CellTiter-Glo luminescence, dry powder, set 17, dose response (AID 1117284). The note with it: A549 viability, CellTiter-Glo ATP luminescence, 72 h; series mostly up to 26 µM.
In the case of `CO[C@H]1CN(C)C(=O)c2ccc(NC(=O)c3ccc(F)cc3)cc2OC[C@H](C)N(C(=O)c2ccc(F)cc2)C[C@@H]1C`, the result was inactive.

As for `C[C@@H](O)C#Cc1ccc2c(c1)O[C@@H](CN(C)C(=O)c1ccc(-c3ccccc3)cc1)[C@@H](C)CN([C@@H](C)CO)S2(=O)=O`, the result was inactive.

As to `C[C@@H](O)C#Cc1ccc2c(c1)O[C@@H](CN(C)Cc1cccnc1)[C@@H](C)CN([C@@H](C)CO)S2(=O)=O`, the call was inactive.

`CNC[C@@H]1Oc2cc(Br)ccc2S(=O)(=O)N([C@@H](C)CO)C[C@@H]1C`: the call was inactive.

In the case of `C[C@H]1CN([C@@H](C)CO)S(=O)(=O)c2ccc(Br)cc2O[C@H]1CN(C)Cc1ccc(-c2ccccc2)cc1`, the result was inactive.

As for `C[C@@H](O)C#Cc1ccc2c(c1)O[C@@H](CN(C)S(=O)(=O)c1ccc(-c3ccccc3)cc1)[C@@H](C)CN([C@@H](C)CO)S2(=O)=O`, the result was inactive.

With `C[C@H](CO)N1C[C@H](C)[C@H](CN(C)Cc2ccc(-c3ccccc3)cc2)Oc2cc(C#C[C@@H](C)O)ccc2S1(=O)=O`, the compound was called inactive.

For the compound `C[C@@H](O)C#Cc1ccc2c(c1)O[C@@H](CN(C)Cc1ccncc1)[C@@H](C)CN([C@@H](C)CO)S2(=O)=O`, the compound was classed as inactive.

The values are drawn from PubChem BioAssay AID1117284 (Broad Institute, 2014).
